Screens as filed in PubChem BioAssay.
Compounds with a hit are over-represented: about 21% of the library has one in this group of screens.
TDP1 cell CPT: DT40-hTDP1 cell growth loss with CPT; hit rate 12% among 420,000; chicken DT40 Tdp1-/-;hTDP1 cells + 20 nM CPT, ATP luminescence, 48 h; Potency, µM (top dose mostly 46.2 µM), for inactives: top-dose activity change, negative = growth inhibition, hits mostly inhibitors; AID 686979; note: potency is the fitted concentration of half-maximal effect; % is set by controls: 0 for no effect and ±100 for the full control effect; nearly all actives have a fitted effect of over 55% in size
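Chicken DT40 Tdp1-/- cells stably complemented with human TDP1 were seeded at 400 cells/well in medium containing 20 nM camptothecin, exposed to pin-transferred compounds, and grown at 37 °C for at least 48 hr. Viability was read as ATP luminescence.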
D3 antag: antagonists of human D3 dopamine receptor | P35462 | D3R cells, DiscoveRx beta-arrestin luminescence, antagonist mode; active compounds read low | max response, negative = inhibition, % | hit rate 2.5% among 360,000 | AID 652054; in the data active = max response below about -50%; inconclusive = no clear call, values can overlap the other calls; note: % is set by controls: 0 for no effect and ±100 for the full control effect
Target sequence (P35462 whole entry, looked up): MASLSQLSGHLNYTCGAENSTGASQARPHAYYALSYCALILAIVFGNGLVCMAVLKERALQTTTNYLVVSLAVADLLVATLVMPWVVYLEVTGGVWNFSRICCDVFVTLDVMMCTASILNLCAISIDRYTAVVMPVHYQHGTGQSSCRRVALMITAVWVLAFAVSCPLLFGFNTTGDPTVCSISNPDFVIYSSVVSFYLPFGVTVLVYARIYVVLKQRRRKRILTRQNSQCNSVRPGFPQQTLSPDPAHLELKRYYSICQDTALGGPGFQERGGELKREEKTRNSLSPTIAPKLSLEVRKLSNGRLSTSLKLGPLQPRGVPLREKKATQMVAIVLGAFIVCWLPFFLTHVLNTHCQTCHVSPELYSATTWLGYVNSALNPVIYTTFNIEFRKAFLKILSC
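Cells expressing the human receptor were seeded at 1500 cells/well, incubated overnight at 37 degrees C in 5% CO2, then exposed to library compounds with dopamine controls for 90 minutes at 37 degrees C before luminescent detection.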
D3 ag: agonists of human D3 dopamine receptor; max activation, %; hit rate 0.58% among 410,000; D3R DiscoveRx beta-arrestin cells, luminescence, 90 min; AID 652048; P35462; in the data active = max activation above about 30%; note: 0% is about no effect
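Cells at 1500/well, incubated overnight, then treated with pinned compounds (dopamine as control) for 90 min at 37 degrees C. DiscoveRx reagent added for 30 - 60 minutes at room temperature; luminescence read.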
TDP1 cell noCPT: qHTS for Inhibitors of human tyrosyl-DNA phosphodiesterase 1 (TDP1): qHTS in cells in absence of CPT. AID 686978, 2013. DT40 Tdp1-/- hTDP1 cells, no CPT, ATP luminescence, 48 h. Potency, µM (highest dose often 46.2 µM), for the others: top-dose activity change, negative = growth inhibition, actives largely listed as inhibitors. hit rate 15% among 420,000; note: potency is the fitted concentration of half-maximal effect; % is set by controls: 0 for no effect and ±100 for the full control effect; nearly all actives have a fitted effect of over 55% in size
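Camptothecin absent (DMSO only). Human TDP1-complemented DT40 knockout cells, 400 cells/well, 37 °C for minimum 48 hr; ATP measured via CellTiter-Glo, 30 min dark incubation, luminescence.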
ClpP mod: qHTS Assay for Activators of ClpP | Potency, µM (series often up to 57.5 µM), inactives show at the top dose activity change, negative = active | purified B. subtilis ClpP, FRET peptide cleavage, 20 min | hit rate 1.9% among 340,000 | ATP-dependent Clp protease proteolytic subunit (Bacillus subtilis (strain 168)), P80244; active = well fitted falling curve with a large enough effect; inconclusive = small, poorly fitted or top-dose-only effect; inactive = no such curve, though single readings can be large or run the other way; note: potency is the fitted concentration of half-maximal effect; the source files actives as falling curves though it sought activators and does not explain the sign; nearly all actives have a fitted effect of over 65% in size
Target sequence (P80244 whole entry, looked up): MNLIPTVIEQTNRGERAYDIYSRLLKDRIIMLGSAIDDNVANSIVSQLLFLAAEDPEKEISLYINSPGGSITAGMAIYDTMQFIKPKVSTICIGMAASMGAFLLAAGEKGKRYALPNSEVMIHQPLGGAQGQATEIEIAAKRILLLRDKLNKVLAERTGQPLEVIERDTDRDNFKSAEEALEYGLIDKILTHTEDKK
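Purified B. subtilis ClpP, 10 microg/mL final in Tris/HCl pH8 with KCl, BSA, glycerol and Tween-20, cleaved an Abz/nitrotyrosine-quenched decapeptide. Fluorescence (ex 320, em 430) was read at 0 and 20 min at room temperature. Delta was normalized to 5.8 microM ADEP and DMSO/no-enzyme controls.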
IL1B secr inh: blocks inflammasome-driven IL-1 beta release; THP-1 LPS/ATP IL-1B secretion, AlphaLISA, 16 h; active compounds read low; activity change, % at 57.5 µM; hit rate 4.7% among 360,000; AID 743279; in the data active = activity change below about -50%; inconclusive = mostly about -30% to -49%; note: % is set by controls: 0 for no effect and ±100 for the full control effect
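Secreted IL-1B measured by AlphaLISA bead assay after 16 h compound exposure of THP-1 cells; compounds (final up to 57.5 uM) added 1 h before LPS (250 ng/mL) and ATP (1.25 mM) stimulation; lower signal means less secretion.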
An asterisk follows results filed as active; u = inconclusive; x = not tested or not shown; [ ] = another dose, or the depositor's remark. Unless noted, calls come from the whole dose curve; as a rule, active = well fitted inhibition curve with a large enough effect; inconclusive = small, poorly fitted or top-dose-only effect; inactive = flat fitted curve, though single readings scatter.

SMILES	TDP1 cell CPT	D3 antag	D3 ag	TDP1 cell noCPT	ClpP mod	IL1B secr inh
O=C(Nc1cccc(NC(=O)c2cccnc2)c1)c1cccnc1	-2.4%	-6.4	3.3	-15.3%	-0.5%	-2.6
O=C(Cn1cnc2c(OCc3ccccc3)ncnc21)NCc1ccccn1	-3.1%	-67.2*	0.0	-6.9%	-2.1%	-5.5
CC(C)(CO)[C@@H](O)C(=O)NCCC(=O)NCCSSCCNC(=O)CCNC(=O)[C@H](O)C(C)(C)CO	14.2%	x	4.7	13.2%	x	x
CN(C)CCCN(C(=O)c1cccs1)c1nc2ccc(F)cc2s1	16.4µM*	x	-18.8	u	1.5%	x
Clc1ccc(CNc2ncnc3onc(-c4ccc(Cl)cc4)c23)cc1	u	x	3.6	18.4µM*	u	x
O=C(Nc1nnc([C@@H]2C[C@H](O)[C@@H](CO)O2)s1)Nc1cccc(Cl)c1Cl	-24.0%	-20.0	-0.6	-1.4%	-1.9%	22.5
COc1ccc(/C=C(\NC(=O)c2ccc(C)cc2)C(=O)NCCCn2ccnc2)cc1	3.3%	2.8	4.0	-1.0%	x	-13.4
CCOC(=O)C1(Cc2ccccc2C)CCCN(C(=O)c2cc(C3CC3)[nH]n2)C1 (stereo not given)	-24.3%	-10.2	-14.9	u	x	8.9
COc1ccc(C(=O)N2CCN(C(=O)COc3ccccc3)CC2)cc1OC	x	x	7.1	x	-0.4%	x
CCn1c(CNC(=O)c2ccccc2F)cc2cc(C)ccc21	-0.2%	3.2	8.1	-18.2%	-1.5%	1.9
Fc1ccccc1-c1nc(NCc2ccco2)c2ccccc2n1	23.7%	-21.2	-6.0	-14.0%	x	0.0
O=C(C[n+]1cc(-c2ccccc2)n2c1CCC2)Nc1nc(-c2ccccc2)cs1	u	-7.2	2.9	23.1µM*	0.5%	0.0
COc1ccccc1N(C)S(=O)(=O)c1ccc(C(=O)Nc2cccc(Br)c2)cc1	u	-10.6	-9.1	16.4µM*	x	-59.9*
C=CCNC(=S)N1CCC(C(=O)c2ccc(F)cc2)CC1	u	17.1	5.8	u	-1.7%	14.1
CC(C)(C)NC(=S)NNC(=O)[C@H]1C[C@@H]1c1ccccc1	u	-0.1	-11.2	u	x	1.1
CCOC(=O)c1cnc2ccc(OCC)cc2c1N1CCN(c2ccccc2F)CC1	16.4µM*	x	1.1	11.6µM*	-4.6%	x
O=C1NC(c2ccncc2)Nc2ccccc21 (stereo not given)	-9.6%	0.0	5.3	-1.1%	u	11.1
CC1=C(C(=O)N2CCCCCC2)CC(CC(=O)NCc2cccc3ccccc23)C(=O)N1CCC1=CCCCC1 (stereo not given)	u	-28.5	-10.7	u	-0.7%	-62.8*
Nc1ncnc2c1ncn2[C@@H]1O[C@H](CNCc2ccc(-c3cc(C(F)(F)F)ccc3Cl)o2)[C@@H](O)[C@H]1O	u	-75.8*	-74.7	u	1.9%	-11.9
CCc1nc2ccccc2c(C(=O)OCC(=O)NC2CC2)c1C	u	3.4	1.2	u	-6.5%	-22.7
O=C(OCC(=O)N1N=C(c2ccc(Cl)cc2)CC1c1ccco1)c1ccco1 (stereo not given)	-30.0%	-5.2	3.7	u	x	-2.6
Cc1cn2c(=O)cc(COc3ccc(C(C)(C)C)cc3)nc2s1	-27.1%	x	-1.5	-19.2%	-1.9%	x
CCOC(=O)c1c(C)nc2sc3c(=O)n(-c4ccc(C(C)=O)cc4)nnc3c2c1-c1ccc(Cl)cc1	u	33.3	28.6	16.4µM*	2.5%	-15.4
Cc1ccc(Cl)cc1N(C)C(=O)c1cn(C2CCCCC2)c(=O)c2c1c1ccccc1n2C	u	x	0.2	u	-23.6%	x
CCOc1cc(/C=N/NC(=O)Cc2ccc(C(F)(F)F)cc2[N+](=O)[O-])c(Br)cc1OC	u	-5.3	0.4	u	1.8%	5.4
SMILES	TDP1 cell CPT	D3 antag	D3 ag	TDP1 cell noCPT	ClpP mod	IL1B secr inh
O=C(NCc1ccccc1Cl)c1ccc2c(c1)NC(=O)C(CS(=O)(=O)Cc1ccc(F)cc1Cl)N2 (stereo not given)	-25.6%	x	47.3*	-11.5%	4.4%	x
COc1ccccc1-c1nn(CCC(=O)Nc2ccc(C)cc2)c2nc(C)cc(C)c12	u	x	-10.7	13µM*	3.3%	x
COCCCNC(=O)CSc1nc2cc(S(=O)(=O)N3CCCCC3)ccc2o1	-14.8%	1.1	-5.4	-29.7%	1.9%	2.8
CCOc1cc(CN2CCCC(C(=O)c3cccc(C(F)(F)F)c3)C2)ccc1O (stereo not given)	u	-70.0*	-16.2	25.9µM*	x	-2.8
CC(NS(=O)(=O)c1ccc(Cl)cc1)C(=O)NCc1ccco1 (stereo not given)	3.3%	-2.3	-5.7	-3.3%	-3.5%	-9.5
Cc1nc2ncnn2c(C)c1CCC(=O)NCc1cccc(Cl)c1	15.4%	x	-9.3	-2.9%	-2.9%	x
Cc1ccc(S(=O)(=O)NC2CC(C)(C)N(O)C(C)(C)C2)cc1	u	16.0	-2.1	20.6µM*	1.2%	19.3
O=C(NNc1ccc([N+](=O)[O-])cc1)c1ccco1	-4.1%	-22.1	1.9	18.5%	-0.3%	15.2
CCCNC(=O)Cn1c(=O)cnc2ccccc21	-3.6%	2.7	2.9	-21.6%	u	3.4
Cc1ccc2c(c1)C(c1ccccc1)N(C(=O)c1ccc(OC(C)C)cc1)CC(=O)N2 (stereo not given)	u	x	2.5	u	-0.7%	x
Cc1ccc(N=Nc2ccc(O)c(/C=N\NC(=O)c3ccc(N)cc3)c2)cc1C	10.3µM*	-22.4	5.0	13µM*	-0.1%	86.5
Cn1cccc1C(=O)OCC(=O)NC(=O)c1ccc(Cl)cc1	4.0%	-15.4	-0.7	0.4%	-2.2%	-4.5
COC(=O)c1cc(C#N)c(N2CC(C)OC(C)C2)nc1C (stereo not given)	-5.9%	-0.9	3.1	-9.8%	x	-1.4
O=C(c1ccc2c(c1)N(Cc1ccc(Cl)cc1)C(=O)c1ccccc1S2(=O)=O)N1CCC(Cc2ccccc2)CC1	10.3µM*	x	5.8	18.4µM*	-2.6%	x
CCN(C[C@H]1N[C@@](C)(C(=O)OC)[C@H]2C(=O)N(Cc3ccccc3)C(=O)[C@@H]12)C(=O)Nc1ccc(OC)cc1	-6.4%	2.1	2.3	-5.0%	0.1%	-16.5
CC1=CCC2CC1C2(C)C (stereo not given)	0.7%	x	4.1	0.1%	x	x
COc1ccccc1N(C)S(=O)(=O)c1ccc(C(=O)NCC(C)C)cc1	-20.1%	-21.9	-2.3	u	-0.8%	16.2
NC(=O)c1ccc(Nc2nc(C(N)c3ccccc3Cl)cs2)cc1 (stereo not given)	u	5.1	6.4	u	-15.7%	-17.2
COc1ccc(/C=C/C(=O)Nc2ccc3nc(N4CCC(C)CC4)cc(C)c3c2)cc1OC	4.11µM*	x	-16.0	4.61µM*	-1.0%	x
O=C(CSc1nc2ccccc2c(=O)n1CCCO)Nc1ccc2c(c1)OCCO2	-21.2%	u	-9.9	-29.1%	-0.6%	-17.6
